This is an account of results in PubChem BioAssay.

Active and inactive are the calls of the source. Unless noted, how the calls were made is not given here.

Assay [1] relates to XIP peptide (Xip251-270) binding. Put plainly: XIP fragment 251-270 binding compounds – biochemical, small-molecule microarray, fluorescence 635/667 nm, 0.1 µg/mL protein, primary screen (AID 1182). The conditions noted are these: fluorescent protein binding, 635 nm, higher = more signal, called active from +8 up or from −8 down.
The test system of the next assay is XIP peptide (Xip251-270). Briefly: compounds binding XIP fragment 251-270 – biochemical, small-molecule microarray, fluorescence 635/667 nm, 0.5 µg/mL protein, primary screen (AID 1183). The conditions noted are these: fluorescence 635 nm, higher = more signal.
Assay [2] in a line: blood-stage malaria parasite viability loss – strain 3D7, DAPI fluorescence, 100 nL, primary screen (AID 1184).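 Further: parasites grown inside human red blood cells in medium with human serum.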 The conditions noted are these: P. falciparum 3D7 growth, 3 d, higher = more signal.
Assay [3] deals with Homeobox protein Hox-A13 (Mus musculus) (UniProt Q62424). Briefly: disruptors of Hoxa13 oligonucleotide interaction – biochemical, fluorescence polarization, labeled oligonucleotide, primary screen (AID 1185). The conditions noted are these: Hoxa13:DNA binding, 15 min, higher = more signal, called active from +8 up or from −8 down.
The nature of assay [4]: blockers of DNA damage checkpoint Chk1 activation – imaging, HeLa, hydroxyurea, phospho-Chk1 antibody, percent positive cells, primary screen (AID 1186). Particulars: hydroxyurea-induced phospho-Chk1 immunofluorescence imaging, higher = more signal.
The nature of assay [5]: blockers of DNA damage checkpoint Chk1 activation – imaging, HeLa, hydroxyurea, phospho-Chk1 nuclear intensity, primary screen (AID 1187). The conditions noted are these: hydroxyurea-induced phospho-Chk1 immunofluorescence imaging, higher = more signal.

Homeobox protein Hox-A13 (Mus musculus), sequence (Q62424 whole entry, looked up): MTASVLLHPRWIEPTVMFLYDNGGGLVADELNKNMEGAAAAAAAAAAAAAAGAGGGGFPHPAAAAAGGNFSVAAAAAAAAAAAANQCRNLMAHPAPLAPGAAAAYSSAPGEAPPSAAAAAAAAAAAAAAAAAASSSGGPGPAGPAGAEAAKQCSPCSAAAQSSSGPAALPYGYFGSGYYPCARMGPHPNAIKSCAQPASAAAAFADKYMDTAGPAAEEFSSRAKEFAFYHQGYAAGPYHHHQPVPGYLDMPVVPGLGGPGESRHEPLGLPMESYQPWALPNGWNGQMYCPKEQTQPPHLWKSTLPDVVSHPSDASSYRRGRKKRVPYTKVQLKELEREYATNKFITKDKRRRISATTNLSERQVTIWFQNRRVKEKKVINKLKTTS

For the compound `CN1C(=O)C2C=CC(C(O)C3CC=CCC3)N(N(c3ccccc3)c3ccccc3)C2C1=O` (configuration not stated), the composite z-score in assay [1] was 0.241 (inactive); in the assay on XIP peptide (Xip251-270), -0.283. The z-score in assay [2] is -0.201; in assay [3], -1.18 (inactive); in assay [4], 0.451 (inactive); in assay [5], 0.0168 (inactive).
As to `COc1ccccc1CN1C(=O)c2ccccc2[C@@]2(Cc3ccccc3N(CC(C)C)C2=O)[C@@H]1c1ccc(CO)cc1`, the composite z-score in assay [1] is -0.25 (inactive); in the assay with XIP peptide (Xip251-270), 0.607. The z-score in assay [2] is -0.422; in assay [3], -0.795 (inactive); in assay [4], -0.132 (inactive); in assay [5] it was -0.425 (inactive).
For `CO[C@H]1O[C@H](CO)[C@@H](OC(=O)Nc2ccc(Oc3ccccc3)cc2)[C@H](OC(=O)Nc2ccc3c(c2)OCO3)[C@H]1OC(=O)Nc1ccc2c(c1)OCO2`, the figures for the composite z-score (in assay [1]; with XIP peptide (Xip251-270)) were 0.69 (inactive) and 0.891, respectively. Moreover, the z-score was -2.33 in assay [2], -5.25 (inactive) in assay [3], -0.334 (inactive) in assay [4] and -0.152 (inactive) in assay [5].
Turning to `COc1cc2c(cc1OC)CN(C(=O)[C@H]1[C@@H]3C(=O)O[C@@H](c4ccccc4)[C@@H](c4ccccc4)N3[C@@H](c3ccc(O)cc3)[C@]13C(=O)Nc1ccc(C#CCCO)cc13)CC2`, the composite z-score in assay [1] was 0.22 (inactive); in the assay on XIP peptide (Xip251-270) it was 0.798. For the same compound, the z-score in assay [2] was -1.56; in assay [3], -3.49 (inactive); in assay [4], 0.113 (inactive); in assay [5] it was 0.393 (inactive).
Turning to `CCCC[C@H]1OB(O)C[C@H]2C1=C(COC)Cn1c(=O)n(-c3ccccc3)c(=O)n12`, the results for the composite z-score (in assay [1]; with XIP peptide (Xip251-270)) were 0.81 (inactive) and -0.305, respectively. Besides, the z-score was -1.29 in assay [2], -2.41 (inactive) in assay [3], -0.503 (inactive) in assay [4] and -0.639 (inactive) in assay [5].
In the case of `N#Cc1ccc(NN2C(C(O)C(c3ccccc3)c3ccccc3)C=CC3C(=O)N(c4ccccc4)C(=O)C32)cc1` (configuration not stated), the results for the composite z-score (in assay [1]; in the assay on XIP peptide (Xip251-270)) were 0.424 (inactive) and 0.646, respectively. In addition, the z-score in assay [2] is -0.231; in assay [3], 1.55 (inactive); in assay [4], 0.377 (inactive); in assay [5], 0.484 (inactive).
Regarding `C=CCOC(=O)[C@H]1[C@@H]2C(=O)O[C@@H](c3ccccc3)[C@@H](c3ccccc3)N2[C@@H](c2ccc(OCCOC(=O)[C@H]3C[C@H]4C(=O)N[C@@H](CCCCNC(C)=O)C(=O)N4[C@H]3c3ccc(O)cc3)cc2)[C@]12C(=O)Nc1ccc(I)cc12`, the composite z-score in assay [1] was 0.159 (inactive); in the assay with XIP peptide (Xip251-270), 0.671. Besides, the z-score in assay [2] was -1.39; in assay [3], 5.87 (inactive); in assay [4], -0.484 (inactive); in assay [5], -0.782 (inactive).
For `COCCCNC(=O)[C@]1(CCC(=O)OC(C)(C)C)N=C(c2ccc(OCCCO)cc2)O[C@@H]1c1ccccc1CN=[N+]=[N-]`, the composite z-score was -0.0552 (inactive) in assay [1] and 0.848 in the assay with XIP peptide (Xip251-270). In addition, the z-score in assay [2] is -2.08; in assay [3], -6.66 (inactive); in assay [4], -0.113 (inactive); in assay [5] it was -0.534 (inactive).
`COCCOC(=O)N1C(=O)[C@@]2(c3cc(C#CCC(C(=O)OC)C(=O)OC)ccc31)[C@H](C(=O)Nc1nc3ccccc3s1)[C@H]1C(=O)O[C@H](c3ccccc3)[C@H](c3ccccc3)N1[C@@H]2c1ccccc1OCCO`: the composite z-score was 1.95 (inactive) in assay [1] and 0.813 with XIP peptide (Xip251-270). Further, the z-score in assay [2] is -1.8; in assay [3], 3.19 (inactive); in assay [4], 0.0747 (inactive); in assay [5] it was 0.233 (inactive).
Regarding `CCCC[C@@H]1C[C@H]1[C@@H](NC(=O)c1cccs1)c1ccc(-c2ccccc2)cc1`, the composite z-score in assay [1] was 0.217 (inactive); in the assay with XIP peptide (Xip251-270), -0.319. Besides, the z-score in assay [2] was 0.0576; in assay [3], -1.5 (inactive); in assay [4] it was 0.0111 (inactive); in assay [5] it was 0.0204 (inactive).
For the compound `COCCCNC(=O)[C@@H]1c2ccccc2C(=O)N(Cc2ccccc2Cl)[C@H]1c1ccc(CO)cc1`, the composite z-score in assay [1] is 0.432 (inactive); with XIP peptide (Xip251-270) it was 0.0699. For the same compound, the z-score was 0.652 in assay [2], -2.2 (inactive) in assay [3], -0.57 (inactive) in assay [4] and -0.352 (inactive) in assay [5].
For the compound `CC(=O)n1cc(C(O)C2C=CC3C(=O)N(c4ccccc4)C(=O)C3N2Nc2ccc([N+](=O)[O-])cc2)c2ccccc21` (configuration not stated), the figures for the composite z-score (in assay [1]; with XIP peptide (Xip251-270)) were 1.15 (inactive) and 0.87, respectively. Besides, the z-score in assay [2] is -0.306; in assay [3] it was -4.3 (inactive); in assay [4], 0.541 (inactive); in assay [5] it was -0.219 (inactive).
On to `CC(C)C(CO)N1C(=O)[C@@H]2C3C(=O)OCCC/C=C\[C@H]3OC23C=CCN(CCN2CCOCC2)C(=O)[C@@H]13` (some centres not stated), for which the results for the composite z-score (in assay [1]; in the assay with XIP peptide (Xip251-270)) were -0.0949 (inactive) and -0.816, respectively. The z-score in assay [2] is 1.17; in assay [3], -7 (inactive); in assay [4], 0.248 (inactive); in assay [5], -0.0469 (inactive).
With `CCCC[C@@H]1C[C@H]1[C@@H](NC(=O)c1ccccc1)c1ccc(C(=O)OC)cc1`, the values for the composite z-score (in assay [1]; in the assay on XIP peptide (Xip251-270)) were -0.0225 (inactive) and 0.221, respectively. The z-score in assay [2] is -0.0079; in assay [3], -3.64 (inactive); in assay [4], 0.665 (inactive); in assay [5], 0.454 (inactive).
For `CCCC#C[Si](O[C@H](CC)c1cn(Cc2cccc(Cl)c2)nn1)(C(C)C)C(C)C`, the composite z-score was -0.0517 (inactive) in assay [1] and 0.298 in the assay on XIP peptide (Xip251-270). In addition, the z-score was -0.0039 in assay [2], -0.759 (inactive) in assay [3], -0.501 (inactive) in assay [4] and -0.675 (inactive) in assay [5].
For `COc1cc2c(cc1OC)CN(C(=O)[C@H]1[C@@H]3C(=O)O[C@@H](c4ccccc4)[C@@H](c4ccccc4)N3[C@@H](c3ccc(O)cc3)[C@]13C(=O)Nc1ccccc13)CC2`, the composite z-score in assay [1] is 0.602 (inactive); in the assay with XIP peptide (Xip251-270) it was 0.755. Besides, the z-score in assay [2] is -0.044; in assay [3], -2.37 (inactive); in assay [4], -0.169 (inactive); in assay [5], -0.238 (inactive).
For `CC(C)C(=C=CC[C@H](O)c1ccc(OCCO)cc1)CCO`, the composite z-score in assay [1] is 0.427 (inactive); in the assay on XIP peptide (Xip251-270) it was -0.107. Moreover, the z-score in assay [2] was -2.19; in assay [3] it was -3.96 (inactive); in assay [4] it was 0.805 (inactive); in assay [5], 0.505 (inactive).
